From PubChem
Compounds with a hit are over-represented: about 2.1% of the library has one in this group of screens.
aSyn yeast inh: rescues yeast growth from alpha-synuclein toxicity; Yeast expressing alpha-synuclein, growth rescue, BacTiter-Glo, 24 h; Potency, µM (doses to about 46.1 µM), for the others: at the highest dose growth rescue (activation), usual class: activators; hit rate 0.14% among 370,000; AID 652106; note: % of control where 0% means no effect; nearly all actives have a fitted effect of over 65% in size
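Screening used galactose-induced yeast with toxic alpha-synuclein levels, exposed to compound for 24 hr at 30 deg C. Cell growth, read with BacTiter-Glo luminescence, gave the measured signal.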
Abeta yeast res: A-beta toxicity reversal in yeast; yeast expressing A-beta42, growth rescue, OD600, 48 h; response scale: 0% DMSO, 100% iron-clioquinol control; Potency, µM (series often up to 46.1 µM), usual class: activators; hit rate 0.063% among 410,000; AID 1347071; note: nearly all actives have a fitted effect of over 55% in size
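Growth rescue measured by 600 nm absorbance after 48 h yeast culture at 30 C with compound. Values normalized between DMSO and an equimolar ferric chloride plus clioquinol control.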
TDP43 rescue: TDP-43 toxicity inhibition in yeast; TDP-43 expressing yeast growth rescue, BacTiter-Glo, 24 h; Potency, µM (series often up to 46.1 µM), for inactives: at the highest dose growth rescue (activation), most hits filed as activators; hit rate 1.8% among 410,000; note: % of control where 0% means no effect; nearly all actives have a fitted effect of over 50% in size
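Cell-based yeast growth screen: TDP-43 expression induced in galactose, inoculum OD600=0.02 after raffinose pregrowth to mid-log. Read-out BacTiter-Glo luminescence at 24 hr, 30 deg C; inhibition of toxicity seen as signal increase.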
FUS yeast rescue: FUS proteinopathy suppression in yeast | S. cerevisiae FUS-expressing, growth rescue, OD600, 24 h | Potency, µM (highest dose often 76.6 µM), most hits filed as activators | hit rate 0.24% among 390,000;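 note: plate controls were DMSO vehicle for no effect and reference control for full effect; nearly all actives have a fitted effect of over 55% in size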
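Restored growth of FUS-toxic S. cerevisiae, read as 600 nm absorbance after 24 h at 30C in galactose medium (starting OD 0.005). Controls CP55940 and DMSO.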
The depositor's hits bear a star; i = inactive; ? = inconclusive; . = no result given; [ ] = dose if it differs, or a comment. Calls come from the whole dose curve; as a rule, active = well fitted curve in the direction sought with a large enough effect; inconclusive = small, poorly fitted or top-dose-only effect, or another doubt; inactive = no such curve, though single readings can be large; an effect the other way counts as inactive or inconclusive. Potency is the fitted concentration of half-maximal effect.

SMILES | aSyn yeast inh | Abeta yeast res | TDP43 rescue | FUS yeast rescue
C=C(C)CNC(=S)N/N=C/C1=CCC2CC1C2(C)C (configuration not stated) | -12.6% | i | 17.8µM* | .
Oc1ccc(NCc2ccccc2OCc2ccc(Cl)cc2)cc1 | . | i | ? | i
CCCC(=O)NC(=S)Nc1cccc(NC(=O)c2ccccc2Cl)c1 | 4.9% | i | 11.2µM* | i
CC1(C)CC(=O)N(CC(=O)N2CCN(Cc3ccccc3)CC2)c2ccccc2S1(=O)=O | . | . | . | i
Cc1ccccc1Cn1cc(CN2[C@@H](CC(C)C)COc3cccc(F)c3S2(=O)=O)nn1 | . | . | . | i
Cn1nc(-c2ccccc2)c(CO)c1Oc1cccc(C(F)(F)F)c1 | 3.6% | i | 11.2µM* | i
CCCCCN(C(=O)CCC(=O)OC(C)C(=O)c1ccc(Cl)cc1)c1c(N)n(CCCC)c(=O)[nH]c1=O (configuration not stated) | 1.5% | i | -3.6% | 31.6µM*
CCC(C)NC(=O)c1ccc2c(c1)N(Cc1cccc(Cl)c1)C(=O)c1ccccc1S2=O (configuration not stated) | . | i | 2.3% | ?
Cc1cc(C)c(S(=O)(=O)NCCn2ccc3ccccc32)c(C)c1 | ? | ? | 12.6µM* | i
CCc1sc(-c2cc3cccc(OC)c3oc2=O)nc1-c1ccccc1 | 0.5% | . | . | .
c1coc(-c2nnc3sc(Cc4cccs4)nn23)c1 | -3.9% | i | -5.9% | 10µM*
COCC1CCN(Cc2c(C(=O)N3CCc4ccccc4C3)nc3ccc(Cl)cn23)C1 (configuration not stated) | 8.0% | i | 7.0% | 7.08µM*
CC(=O)c1cccc(NC(=S)N2CCc3ccccc32)c1 | 6.5% | i | ? | i
O=C(Nc1ccc(OC(=O)c2ccco2)cc1)c1ccco1 | -35.7% | i | -7.2% | i
CCC(=NCc1ccc(Cl)c(Cl)c1)c1nc(-c2ccco2)oc1O | 9.2% | i | 14.1µM* | i
O=C(Nc1ccc2c(c1)OCO2)N1CCN(c2cccc(C(F)(F)F)c2)CC1 | -8.6% | i | 10µM* | i
O=C(NCc1ccccc1)C1Nc2ccc(OC(F)(F)F)cc2C2C=CCC12 (configuration not stated) | 1.4% | ? | 22.4µM* | i
CC(O)(c1ccc(F)c(F)c1)c1nc(-c2cnc3ccccc3c2)cs1 (configuration not stated) | -24.3% | i | ? | ?
COc1ccc(NC(=O)CSc2nc(N)c3cc4c(nc3n2)CCCC4)c(OC)c1 | 4.2% | i | -32.1% | 31.6µM*
CCOC(=O)/C=C/C(=O)OCC(=O)Nc1ccc(OC)c(Cl)c1 | 2.6% | i | 35.5µM* | i
COCCCNc1nc2ccccc2nc1NS(=O)(=O)c1ccccc1 | -0.6% | i | 18.9% | i
Fc1cccc(C[n+]2csc3ccccc32)c1 | -17.6% | i | 3.55µM* | .
COc1ccc(CNCC#Cc2ccccc2)c(OC)c1 | . | . | . | i
COc1cc([C@H]2OC[C@H]3[C@@H]2CO[C@H]3c2ccc(O)c(OC)c2)ccc1O | 1.4% | i | 20.3% | i
COc1ccc2c(C)cc(=O)oc2c1C | 1.7% | i | 10.0% | i
SMILES | aSyn yeast inh | Abeta yeast res | TDP43 rescue | FUS yeast rescue
c1ccc2oc(-c3csc(NCC4CCCO4)n3)cc2c1 (configuration not stated) | -2.3% | i | 11.2µM* | i
COc1ccc(/C=C2\CC3(OC(=O)C4CCCC4)CCCN2C3)cc1 (configuration not stated) | . | . | . | i
CCCCNc1c(-c2cccc(-c3ccc(OC)cc3)c2)nc2ccc(C)cn12 | -71.8% | i | -92.9% | i
C=CCN1C(=O)[C@@H](CC(=O)NCCCCc2ccccc2)[C@]2(C(=O)OC)CCCCC=C12 | . | . | . | i
COc1ccc2c(c1OC)C(=O)N1N=C(c3ccc(Cl)cc3)CC21 (configuration not stated) | 9.5% | i | 35.5µM* | i
Cc1ccc(SCCNC(=S)Nc2ccc(C)c(C)c2)cc1 | -0.7% | i | 5.2% | i
CC(=O)Nc1c(C(=O)c2ccccc2)oc2ccccc12 | . | i | 7.94µM* | i
COc1cc(NS(=O)(=O)c2ccc(C)cc2)c2ncccc2c1 | ? | i | 11.2µM* | i
O=C(NCCN1C(=O)S/C(=C\c2cccc(Cl)c2Cl)C1=O)C1=COCCO1 | 1.9% | i | 3.98µM* | i
Cc1ccc(S(=O)(=O)NCCc2csc(-c3cccc(F)c3)n2)cc1 | . | i | 17.8µM* | i
